Bioassay records deposited in PubChem by Broad Institute.
TRPM1 prom inh: reduces MITF-dependent TRPM1 promoter luciferase signal | SK-MEL-5 TRPM1 promoter luciferase, 24 h | inhibition, % at 12.5 µM | 330,000 tested, 0.83% active | AID 488899;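 active means mean inhibition across replicates of 60% or more, whatever share of single replicates reaches that level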
esBAF inh: inhibitors of esBAF chromatin remodeling in mouse ES cells. Bmi1-luciferase knock-in reporter, 24 h; 100% = twice the neutral-well signal. reporter increase, % at 12.5 µM. 350,000 tested, 2% active; in the data active means activation above about 40%;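 further: a rise in the Bmi1 reporter signal indicates esBAF inhibition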
EBV LMP1 NFkB: inhibitors of Epstein-Barr LMP1-induced NF-kappaB reporter | LMP1-induced NF-kappaB luciferase reporter cells, luminescence | inhibition, % at 12.5 µM | 350,000 tested, 0.69% active; in the data active means inhibition above about 41%
MITF act: increases MITF-driven TRPM1 promoter luciferase signal. SK-MEL-5 TRPM1-promoter luciferase, 24 h; % of positive control, neutral wells = 0. activation, % at 12.5 µM. 300,000 tested, 0.75% active. AID 588334;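 active means mean activation of at least 80% with every replicate also reaching 80%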
C2C12 statin: protects C2C12 myotubes from simvastatin toxicity. ATP luminescence, 48 h; scaled: DMSO 0, geranylgeraniol control 100. rescue of ATP level, % at 7.49 µM. 330,000 tested, 0.78% active. AID 602340;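 active means mean ATP rescue above about 67%, or every replicate alone reaching that limit, limit read from the data, passing the limit was not always enough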;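 further: myotubes were challenged with 10 µM simvastatin during compound exposure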
Wnt bcat act: activates Wnt/beta-catenin signaling in a reporter cell assay | 300,000 tested, 1.2% active | activator, plate reader | activation, % at 9.35 µM; in the data active means activation above about 30%, passing the limit was not always enough
A number is an active result; n = inactive; x = no result shown. This is a sample that favours compounds with a hit; in the whole collection about 4% have one here.

SMILES | TRPM1 prom inh | esBAF inh | EBV LMP1 NFkB | MITF act | C2C12 statin | Wnt bcat act
Cc1ccc(-c2ccc(CCC(=O)O)n2-c2cccc(O)c2)cc1 | n | 63.5 | n | n | n | x
Cn1ccnc1SCC(=O)c1ccc2ccccc2c1 | n | x | n | 88 | x | 50
CCCSc1nc2c(c(=O)[nH]c(=O)n2C)n1C | n | n | n | n | 92 | n
COC(=O)c1ccc(COc2cc(O)c3c(c2)OC(C)(C)CC3=O)cc1 | n | n | n | n | n | n
O=[N+]([O-])c1ccc(-c2nc3ccc([N+](=O)[O-])cc3[nH]2)cc1 | n | x | n | n | x | x
O=C(CCNC(=O)c1ccc(Cl)cc1)NC1CCCCCC1 | n | n | n | n | n | 37.8
CC(C)c1ccc(OCC(=O)N2CCCCCC2)c(Br)c1 | n | 51 | n | n | n | 43
C[C@@H]1CN([C@H](C)CO)C(=O)Cc2cc(NS(=O)(=O)c3ccc(F)cc3)ccc2O[C@H]1CN(C)Cc1ccc(Cl)c(Cl)c1 | x | n | x | x | 83 | x
Cc1ccccc1OCC(=O)NC1=NCCS1 | n | 44.5 | n | x | n | x
CC(C)CCNC(=O)c1ccccc1NC(=O)C1=CSCCO1 | n | n | n | n | n | n
C/C(=N\NC(=O)c1ccncc1)c1cccs1 | n | x | n | n | x | n
Cc1noc(C)c1NC(=O)Nc1cccc2c1O[C@H](CN(C)Cc1ccc(-c3ccccc3)cc1)[C@@H](C)CN([C@H](C)CO)C2=O | x | n | x | x | 78 | x
O=C1/C(=C/c2ccccc2)CN(C(=O)CCN2CCOCC2)C/C1=C\c1ccccc1 | 101 | x | n | x | x | n
COc1cccc(/C=N/NC(=O)c2ccoc2C)c1 | n | x | n | x | x | 39.6
COc1ccc2cc3c(N)nn(C(=O)Cc4c[nH]c5ccccc45)c3nc2c1 | 63 | x | 75 | n | x | n
Cn1c(/C(C#N)=C(\O)c2ccccc2Cl)nc2ccccc21 | n | x | n | n | x | n
COC(=O)Cc1ccc(NC(=S)NCCO)cc1 | n | n | n | n | n | n
c1ccc(-c2csc(N3CCSCC3)n2)cc1 | n | x | n | n | x | n
O=C(/C=C/c1ccc([N+](=O)[O-])s1)N1CCCC1 | 85 | x | n | n | x | n
Cc1ccc(OC(=O)c2ccc(Cl)c([N+](=O)[O-])c2)cn1 | n | n | x | n | n | n
COc1ccc(-c2csc(COC(=O)C(C)(C)C)n2)cc1 | n | x | n | n | x | n
CC(C)(C)c1[nH]nc2c1C(c1ccoc1)C(C#N)=C(N)O2 (stereo not given) | n | n | n | n | 91.8 | n
COc1ccc(C(=O)N2CC=C(c3ccccc3)CC2)cc1S(=O)(=O)N1CCOCC1 | n | n | n | n | 82 | x
COc1ccc(C2N=C(c3ccccc3)NO2)cc1OC (stereo not given) | n | 52 | n | n | n | n
COc1cc(NC(=O)c2ccccc2Cl)ccc1NC(=O)c1ccco1 | n | 51 | n | 92 | x | n
SMILES | TRPM1 prom inh | esBAF inh | EBV LMP1 NFkB | MITF act | C2C12 statin | Wnt bcat act
CC(Sc1ccc2c(c1)OCCO2)C(=O)Nc1ccc2c(c1)OCO2 (stereo not given) | n | n | n | n | n | x
CCNC(=S)N1CCCCC1CO (stereo not given) | n | x | n | n | x | n
O=C(O)c1ccc(N/N=C/c2ccc(-c3ccccc3)cc2)cc1 | n | x | n | 92 | x | n
N#C/C(=C\c1ccc(Cl)c([N+](=O)[O-])c1)c1ccccn1 | n | x | n | n | x | n
Cc1ccc(-c2cc3nc(-c4ccccc4)cc(N)n3n2)cc1 | n | x | n | n | x | 42
CCCOc1ccc2[nH]cc(C(=O)O)c(=O)c2c1 | n | n | n | n | x | n
Cc1ccc(NC(=O)c2cc(C)on2)cc1 | n | n | n | 97 | n | x
Cc1nc(N2CCCC2)c2nnn(Cc3ccccc3Cl)c2n1 | n | n | n | n | 75.6 | x
CC(C)c1nnc(NC(=O)CCC(=O)N2CCN(c3ccc(F)cc3)CC2)s1 | n | x | n | n | x | n
Clc1ccc(Cl)c(-c2nc(-c3ccncc3)no2)c1 | n | n | n | x | n | n
Cc1noc(C(=O)Nc2cc(Cl)ccc2O)c1Cl | n | n | n | n | n | n
CC(C)(C)c1cc(C(=O)NNC(=O)c2ccc(C(F)(F)F)cc2)no1 | n | n | n | n | n | 49
